In the supplement of paper PMC10720658:
± gives the standard deviation of the averaged measurements.

System: AEK1 (Tb927.3.2440)
Assay: percent reduction in TR-FRET probe signal relative to DMSO control; higher = stronger displacement of ATP-site probe (binding)
Conditions: 1 µM; incubation time 1 h

Structure (SMILES) | percent reduction in TR-FRET probe signal [%]
C[C@H]1[C@H](C)CC[C@]2(C(=O)O)CC[C@]3(C)C(=CC[C@@H]4[C@@]5(C)C[C@@H](O)[C@H](O)[C@@](C)(CO)[C@@H]5CC[C@]43C)[C@H]12 [Asiatic Acid] | -8.28 ± 13
C[C@H](NC(=O)/C(C#N)=C/c1cccc(Br)n1)c1ccccc1 | -10.8 ± 3.7
Cc1cc([C@@H](C)Nc2ccccc2C(=O)O)c2nc(N3CCOCC3)cc(=O)n2c1 | -5.32 ± 14
COc1cc2nccc(Oc3ccc(NC(=O)Nc4ccc(F)cc4F)c(F)c3)c2cc1OC | 10.2 ± 11
CO[C@@H](C(=O)N1Cc2[nH]nc(NC(=O)c3ccc(N4CCN(C)CC4)cc3)c2C1)c1ccccc1 | 24.2 ± 6.1
CCN(CC)CCCCNc1ncc2cc(-c3cc(OC)cc(OC)c3)c(NC(=O)NC(C)(C)C)nc2n1 | -17.7 ± 31
Cc1csc(-c2nnc(Nc3ccc(Oc4ncccc4-c4ccnc(N)n4)cc3)c3ccccc23)c1 | 55.7 ± 11
O=C(c1cccc(Cl)c1F)N1CCN(Cc2cccc(Nc3nccs3)n2)CC1 | 6.09 ± 13
C#Cc1cccc(Nc2ncnc3cc4c(cc23)OCCOCCOCCO4)c1 [Icotinib] | -5.67 ± 19
Cc1cc2c(F)c(Oc3ncnn4cc(OC[C@@H](C)OC(=O)[C@H](C)N)c(C)c34)ccc2[nH]1 | 8.47 ± 14
Cn1c(Nc2ccc(C(F)(F)F)cc2)nc2cc(Oc3ccnc(-c4ncc(C(F)(F)F)[nH]4)c3)ccc21 | 34 ± 20
N#CCNC(=O)c1ccc(-c2ccnc(Nc3ccc(N4CCOCC4)cc3)n2)cc1 | 16.3 ± 16
O=C(/C=C/c1ccc2ccccc2n1)c1ccncc1 | -6.28 ± 6
Cc1cnc(NC(=O)Nc2cc(Br)c(C)cc2OC[C@@H]2CNCCO2)cn1 | 9.29 ± 6.3
C[C@H](Nc1ncnc2[nH]cnc12)c1cc2ccc(F)cc2nc1-c1ccccn1 | -3.52 ± 7.7
Nc1nc(N)c2nc(-c3cccc(O)c3)c(-c3cccc(O)c3)nc2n1 | 19.3 ± 26
Cn1cc(-c2[nH]c3cc(NC(=O)[C@H](N)C4CCCCC4)cc4c3c2C=NNC4=O)cn1 | 76.9 ± 6.5
O=c1cc(-c2cccc3c2Sc2ccccc2S3)oc(N2CCOCC2)c1 | -8.85 ± 7.2
C=CC(=O)N1CCCC(n2c(=O)n(-c3ccc(Oc4ccccc4)cc3)c3c(N)ncnc32)C1 (configuration not stated) [ONO-4059 analogue] | 4.33 ± 16

Structure (SMILES) | percent reduction in TR-FRET probe signal [%]
CN1CCN(c2cccc(Nc3nc4c(-c5ccc(S(C)(=O)=O)cc5)cccn4n3)c2)CC1 | 7.3 ± 6.6
O=C(c1ccc(/C=C/c2n[nH]c3ccccc23)cc1)N1CCNCC1 | 51.6 ± 14
CC(C)(C)c1nc(-c2cccc(NS(=O)(=O)c3c(F)cccc3F)c2F)c(-c2ccnc(N)n2)s1 | 6.2 ± 7.3
CC1=C(C(=O)Nc2cc3cn[nH]c3cc2F)C(c2ccc(C(F)(F)F)cc2)CC(=O)N1 (configuration not stated) | -2.47 ± 11
COc1cc(C(=O)NC2CCN(C)CC2)ccc1Nc1ncc2c(n1)N(C1CCCC1)CC(F)(F)C(=O)N2C | -5 ± 7
Cn1cc(C2=C(c3ccc(Cl)cc3Cl)C(=O)NC2=O)c2ccccc21 | -6.53 ± 5.3
CN1CC[C@H](c2c(O)cc(O)c3c(=O)cc(-c4ccccc4Cl)oc23)[C@H](O)C1.Cl [Flavopiridol HCl] | -6.15 ± 9.4
CCN(CC)CCCC(C)Nc1ccnc2cc(Cl)ccc12.O=P(O)(O)O.O=P(O)(O)O (configuration not stated) [Chloroquine Phosphate] | -15.1 ± 5.7
O=c1ccc2ccc(O)c(O)c2o1 [Daphnetin] | -1.13 ± 8.9
COc1cc2ncnc(Nc3ccc(F)c(Cl)c3)c2cc1NC(=O)/C=C/CN1CCCCC1 | -9.62 ± 5
O=C(NOC[C@H](O)CO)c1ccc(F)c(F)c1Nc1ccc(I)cc1F | -3.89 ± 11
CC(C)[C@H](CO)Nc1nc(Nc2cccc(Cl)c2)c2ncn(C(C)C)c2n1 [Purvalanol A] | 4.44 ± 18
NC(=O)c1cccc(-c2cc(Nc3ccc(OC(F)(F)F)cc3)ncn2)c1 | -4.38 ± 9.6
O=c1ncn2nc(Sc3ccc(F)cc3F)ccc2c1-c1c(Cl)cccc1Cl | 9.39 ± 14
N#Cc1c(O)c2c(-c3ccc(-c4ccccc4O)cc3)csc2[nH]c1=O | -7.05 ± 2.1
C[C@@H]1COCCN1c1cc(C2(S(C)(=N)=O)CC2)nc(-c2ccnc3[nH]ccc23)n1 (some centres not stated) | 8.44 ± 6
Oc1cc(O)cc(/C=C/c2ccc(O)c(O)c2)c1 [Piceatannol] | 44.1 ± 8
O=C1c2ccc(Nc3ccc(F)cc3F)cc2CCc2ccc(OC[C@H](O)CO)cc21 [Skepinone-L] | -1.27 ± 10
